± gives the standard deviation or the standard deviation of the averaged measurements.
Tests used:
Conditions in all cases: 25 µM; exposure: 24-48 hpf
[1] = tested on: Danio rerio Tg(wt1b:EGFP) embryo, pronephros; test: glomerular separation, fold change vs DMSO control; higher = glomeruli further apart (abnormal)
Summary of the method: (§1)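 Using a Fiji macro, distances and angles were calculated from 16 reference points set by hand on maximum projections of pronephroi imaged dorsally (470 nm, 10 z-slices) in agarose-filled 96-well plates. The dechorionated Tg(wt1b:EGFP) zebrafish embryos had received 25 μM compound in 0.5% DMSO in HEPES-buffered E3 with 0.003% PTU from 24 to 48 hpf at 28.5°C. Values more than 2 SD from a feature's mean were excluded. Each feature appears as a fold change over the mean of DMSO-treated embryos from the same day.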

[2] = tested on: Danio rerio Tg(wt1b:EGFP) embryo, pronephros; test: glomerular width (mean of left and right), fold change vs DMSO control; higher = wider glomerulus
Summary of the method: as §1

[3] = tested on: Danio rerio Tg(wt1b:EGFP) embryo, pronephros; test: fraction of imaged embryos annotated as normal kidney; higher = less nephrotoxic; extreme values may be limits of the assay
Summary of the method: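 Tricaine-anaesthetised Tg(wt1b:EGFP) zebrafish larvae were oriented dorsally in agarose-filled 96-well plates, and their pronephroi were recorded by widefield fluorescence at 470 nm in 10 z-slices. Before this, the dechorionated embryos had been exposed in 12-well plates to 25 μM compound in 0.5% DMSO and 5 mM HEPES-buffered E3 with 0.003% PTU, from 24 to 48 hpf at 28.5°C. Maximum projections were annotated manually for each embryo, and the read-out is the fraction per treatment classed as normal kidney.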

[4] = tested on: Danio rerio Tg(wt1b:EGFP) embryo, pronephros; test: pronephric angle neck segment to proximal convoluted tubule (mean of left and right), fold change vs DMSO control; higher = larger pronephric angle
Summary of the method: as §1

**Q.** Which results are given for `C[C@@H]1CCC[C@H](C)N1NC(=O)c1ccc(Cl)c(S(N)(=O)=O)c1` [Clopamide]?
**A.** glomerular separation [1]: 0.881 ± 0.2; glomerular width [2]: 1.01 ± 0.02; fraction of imaged embryos annotated as normal kidney [3]: 0.917; pronephric angle neck segment [4]: 0.98 ± 0.051

**Q.** How did the glomerular separation [1] turn out when `CC(C)(Oc1ccc(C2CC2(Cl)Cl)cc1)C(=O)O` (stereo not given) [Ciprofibrate] was run?
**A.** 1.25 ± 0.62

**Q.** And the glomerular width [2]?
**A.** 0.934 ± 0.023

**Q.** And the “fraction of imaged embryos annotated as normal kidney” value (“fraction of imaged embryos annotated” for short) [3]?
**A.** 0.818

**Q.** What about the “pronephric angle neck segment” value [4] of the same molecule?
**A.** 1.082 ± 0.0058

**Q.** For `CCSc1ccc2c(c1)N(CCCN1CCN(C)CC1)c1ccccc1S2` [Thiethylperazine dimalate], which glomerular separation [1] is on record?
**A.** 0.677 ± 0.22

**Q.** What about the glomerular width [2] of the same molecule?
**A.** 1.054 ± 0.0092

**Q.** What about the “fraction of imaged embryos annotated” value [3] of the same molecule?
**A.** 0.833

**Q.** And the “pronephric angle neck segment” value [4]?
**A.** 0.9766 ± 0.0079

**Q.** What does the source list for `Clc1ccc(COC(Cn2ccnc2)c2ccc(Cl)cc2Cl)cc1` (stereo not given) [Econazole nitrate]?
**A.** glomerular separation [1]: 2.58 ± 1.3; glomerular width [2]: 0.9791 ± 0.0056; fraction of imaged embryos annotated as normal kidney [3]: 0.417; pronephric angle neck segment [4]: 1.2 ± 0.0047

**Q.** How did the glomerular separation [1] turn out when `O=c1[nH]cnc2c1ncn2[C@H]1CC[C@@H](CO)O1` [Didanosine] was run?
**A.** 1.24 ± 0.56

**Q.** And the glomerular width [2]?
**A.** 1.06 ± 0.052

**Q.** What about the “fraction of imaged embryos annotated” value [3] of the same molecule?
**A.** 0.7

**Q.** What about the “pronephric angle neck segment” value [4] of the same molecule?
**A.** 0.972 ± 0.041

**Q.** With `CCN1CCCC1CNC(=O)c1cc(S(=O)(=O)CC)c(N)cc1OC` (stereo not given) [Amisulpride] as the molecule, how does the glomerular separation [1] read?
**A.** 0.971 ± 0.31

**Q.** And the glomerular width [2]?
**A.** 1.04 ± 0.042

**Q.** And the “fraction of imaged embryos annotated” value [3]?
**A.** 0.9

**Q.** What about the “pronephric angle neck segment” value [4] of the same molecule?
**A.** 0.9586 ± 0.0016

**Q.** With `CN(C)CCc1c[nH]c2ccc(Cn3cncn3)cc12` [Rizatriptan benzoate] as the molecule, how does the glomerular separation [1] read?
**A.** 0.941 ± 0.29

**Q.** And the glomerular width [2]?
**A.** 1.01 ± 0.025

**Q.** And the “fraction of imaged embryos annotated” value [3]?
**A.** 0.5

**Q.** What about the “pronephric angle neck segment” value [4] of the same molecule?
**A.** 1.02 ± 0.07

**Q.** What does the source list for `CC#C[C@]1(O)CC[C@H]2[C@@H]3CCC4=CC(=O)CCC4=C3[C@@H](c3ccc(N(C)C)cc3)C[C@@]21C` [Mifepristone]?
**A.** glomerular separation [1]: 0.949 ± 0.33; glomerular width [2]: 1.15 ± 0.027; fraction of imaged embryos annotated as normal kidney [3]: 0.75; pronephric angle neck segment [4]: 1.0508 ± 0.001

**Q.** `Nc1nnc(-c2cccc(Cl)c2Cl)c(N)n1` [Lamotrigine] was tested. Which glomerular separation [1] did it give?
**A.** 0.99 ± 0.4

**Q.** What about the glomerular width [2] of the same molecule?
**A.** 0.999 ± 0.016

**Q.** And the “fraction of imaged embryos annotated” value [3]?
**A.** 0.9

**Q.** And the “pronephric angle neck segment” value [4]?
**A.** 0.998 ± 0.039

**Q.** What does the source list for `C[C@]1(Cn2ccnn2)[C@H](C(=O)O)N2C(=O)C[C@H]2S1(=O)=O` [Tazobactam]?
**A.** glomerular separation [1]: 0.923 ± 0.63; glomerular width [2]: 1.07 ± 0.018; fraction of imaged embryos annotated as normal kidney [3]: 0.75; pronephric angle neck segment [4]: 0.985 ± 0.018
